From PubChem BioAssay (NCATS)
Inconclusive results are not listed. Values without a mark were called inactive. Activity calls are given as the source filed them. Calls come from the whole dose curve; as a rule, active = well fitted inhibition curve with a large enough effect; inconclusive = small, poorly fitted or top-dose-only effect; inactive = flat fitted curve, though single readings scatter.

Target: Calcium and integrin-binding protein 1 (Homo sapiens) (UniProt Q99828)
Experiment: Primary qHTS for Identification of Calcium Integrin Binding Protein 1 (CIB1) Competitor (AID 1508620);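 note: GST tagged CIB1 binding a fluorescein labelled alphaIIb integrin peptide tracer; top concentration of the series differs between compounds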
Settings: CIB1-GST / FITC-alphaIIb peptide fluorescence polarization; series mostly up to 57.7 µM; activity change, negative = inhibition: at the top concentration
Method in brief: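 CIB1-GST (1 uM final) and compound incubated 15 min at room temperature before adding FITC-alphaIIb peptide tracer (100 nM final). Competition for binding read by fluorescence polarization (ex 480, em 540) after another 15 min at room temperature.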
% is set by controls: 0 for no effect and ±100 for the full control effect.

Chain of Calcium and integrin-binding protein 1 (Homo sapiens) (Q99828 whole entry, looked up): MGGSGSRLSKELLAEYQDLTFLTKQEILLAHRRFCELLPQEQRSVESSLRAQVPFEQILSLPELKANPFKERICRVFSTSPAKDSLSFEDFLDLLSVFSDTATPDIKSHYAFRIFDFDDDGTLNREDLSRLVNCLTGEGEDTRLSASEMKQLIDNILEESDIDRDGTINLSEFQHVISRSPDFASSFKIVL

Structure (SMILES)	activity change, negative = inhibition	outcome
CC(O)=C(C#N)C(=O)Nc1cc(Br)ccc1Br	-3.61%	–
O=C(Nc1ccncc1)C(=O)c1cn(Cc2ccc(Cl)cc2)c2ccccc12	2.97%	–
N#C[C@H](O[C@@H]1O[C@H](CO[C@@H]2O[C@H](CO)[C@H](O)[C@H](O)[C@H]2O)[C@H](O)[C@H](O)[C@H]1O)c1ccccc1	-8.06%	–
C1=C2CCCN[C@H]2[C@@H]2C[C@H]1[C@@H]1CCCCN1C2	-2.32%	–
O=C(Oc1ccc([N+](=O)[O-])cc1)N1CCN(Cc2cccc(Oc3ccccc3)c2)CC1	–	inactive
COCC1(CO)C(=O)C2CCN1CC2 (stereo not given)	0.394%	–
C#C[C@]1(O)C=C[C@@H]2[C@@H]3CCC4=CC(=O)CC[C@@H]4[C@H]3CC[C@@]21CC	-1.11%	–
CC(N[C@H]1C[C@H]1c1ccccc1)c1ccc2c(c1)OCCO2 (stereo not given in full)	–	inactive
COc1ccc(CC2NCCc3cc(OC)c(OC)cc32)cc1OC (stereo not given)	1.87%	–
Cc1nc(-c2ccc(-c3ccc(C(=O)N4CCc5cc6c(cc54)C4(CCN(C)CC4)CO6)cc3)c(C)c2)no1	-5.07%	–
CC(C)(C)c1cc(C=C(C#N)C#N)cc(Br)c1O	1.15%	–
COc1cc([C@@H]2c3cc4c(cc3[C@@H](O)C3COC(=O)C32)OCO4)cc(OC)c1O (stereo not given in full)	-4.83%	–
C=C[C@@H]1CN2CCC1C[C@@H]2[C@@H](O)c1ccnc2ccccc12 (stereo not given in full)	-1.41%	–
COc1cccc2c1[C@]13CCN(CC4CC4)[C@H](C2)[C@]1(OC)CCC(=O)C3	3.16%	–
COC[C@H]1OC(=O)c2coc3c2[C@@]1(C)C1=C(C3=O)[C@@H]2CC[C@H](O)[C@@]2(C)C[C@@H]1OC(C)=O	-7.41%	–
CC(=Cc1csc(C)n1)[C@@H]1C[C@H]2O[C@]2(C)CCC[C@H](C)[C@@H](O)[C@@H](C)C(=O)C(C)(C)[C@@H](O)CC(=O)O1	0.398%	–
CC[C@@H]1[C@@H](C)O[C@@](O)([C@@H](C)[C@H](O)[C@H](C)[C@H]2OC(=O)C=CC=C[C@@H](C)[C@@H]([C@@H](C)[C@@H](O)[C@H](C)[C@@]3(O)C[C@H](O[C@H]4C[C@H](O)[C@H](O)[C@H](C)O4)[C@H](CC)[C@@H](C)O3)OC(=O)C=CC=C[C@@H]2C)C[C@H]1O[C@H]1C[C@H](O)[C@H](O)[C@H](C)O1	1.2%	–
CN1CCN(c2ccc([N+](=O)[O-])c3no[n+]([O-])c23)CC1	–	inactive
COc1cc2cc(c1Cl)N(C)C(=O)C[C@H](OC(=O)C(C)C)[C@]1(C)O[C@H]1[C@H](C)[C@@H]1C[C@@](O)(NC(=O)O1)[C@H](OC)C=CC=C(C)C2	5.5%	–
C[C@@H]1CC[C@H]2[C@@H](C)C(=O)O[C@@H]3O[C@@]4(C)CC[C@H]1[C@]32OO4	-0.496%	–
COc1ccc2c(c1)[C@]13CCCCC1C(C2)N(C)CC3 (stereo not given in full)	-1.49%	–
COc1ccc(C(=O)c2c(C)n(CCN3CCOCC3)c3cc(I)ccc23)cc1	-14%	–
CC(=Cc1csc(C)n1)[C@@H]1C[C@H]2O[C@@H]2CCC[C@H](C)[C@@H](O)[C@@H](C)C(=O)C(C)(C)[C@@H](O)CC(=O)O1	-0.705%	–
CCCCCC[C@H]1C(=O)O[C@H](C)[C@H](NC(=O)c2cccc(NC=O)c2O)C(=O)O[C@@H](C)[C@@H]1OC(=O)CC(C)C	-6%	–
C[C@@H]1O[C@@H](O[C@@H]2C=C3CC[C@@H]4[C@@H](CC[C@]5(C)[C@H](c6ccc(=O)oc6)CC[C@@]45O)[C@@]3(C)CC2)[C@H](O)[C@H](O)[C@H]1O	0.817%	–
CC=C(C)C(=O)N[C@@H](c1ccccc1)[C@@H](O)C(=O)O[C@H]1C[C@@]2(O)[C@@H](OC(=O)c3ccccc3)[C@@H]3[C@]4(OC(C)=O)CO[C@@H]4C[C@H](O)[C@@]3(C)C(=O)[C@H](OC(C)=O)C(=C1C)C2(C)C	-1.08%	–
C[C@@H]1[C@H](O)[C@@H](C)C=CC=CCCC=CC=CC=CC=C[C@H](O[C@H]2O[C@@H](C)[C@H](O)[C@@H](N)[C@@H]2O)CC2O[C@](O)(C[C@@H](O)[C@H](O)CC[C@@H](O)C[C@@H](O)C[C@@H](O)CC(=O)O[C@H]1C)C[C@H](O)[C@H]2C(=O)O	3.67%	–
COc1ccc2c(c1)CN(C)CC2c1ccc(Cl)c(Cl)c1 (stereo not given)	-2.6%	–
C[C@]12CCC(=O)C(O)=C1CC[C@@H]1[C@H]3CCC(=O)[C@@]3(C)CC[C@@H]12	-2.91%	–
CC=C(C)C(=O)O[C@H]1C(C)=C2[C@@H]3OC(=O)[C@@](C)(O)[C@@]3(O)[C@@H](OC(=O)CCC)C[C@](C)(OC(C)=O)[C@@H]2[C@@H]1OC(=O)CCCCCCC	0.626%	–
